The values that follow come from PubChem BioAssay (Tox21).

Inconclusive results are not listed. The source made the active and inactive calls. Unless noted, the call rests on the fitted dose curve; in most records, active means well fitted curve in the direction sought with a large enough effect in the repeat runs; inconclusive means weak or mixed curves; inactive means no such curve, though single readings can be large; an effect the other way counts as inactive or inconclusive.

Assay [1] has as its target Androgen receptor (Homo sapiens) (UniProt P10275). Nature of the assay: qHTS assay to identify small molecule antagonists of the androgen receptor (AR) signaling pathway using the MDA cell line in the presence of 0.5 nM R1881 (AID 1259243). Further: nearly all actives have a fitted effect of over 50% in size. Further: potency means the concentration at half of the fitted maximal effect. Put shortly: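 Antagonist mode quantitative HTS in MDA-kb2 MMTV-luciferase cells, agonist R1881 at 0.5 nM final, 16 hr exposure at 37C and 0% CO2, luminescent detection.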
(In general: qHTS replaces the single test concentration by a dilution series.)

For assay [2], the target named is Estrogen receptor (Homo sapiens) (UniProt P03372). Kind of assay: qHTS assay to identify small molecule antagonists of the estrogen receptor alpha (ER-alpha) signaling pathway using the BG1 cell line in the presence of 0.1 nM 17-beta-estradiol (AID 1259244). Further: nearly all actives have a fitted effect of over 50% in size. Further: potency means the concentration at half of the fitted maximal effect. Put shortly:
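Reporter is a stably transfected luciferase under four estrogen responsive elements in VM7Luc4E2 cells expressing native full-length ER-alpha; inhibition of 0.1 nM (final) 17beta-estradiol-driven signal over 22 h is read by luminescence.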

The nature of assay [3]: qHTS assay to identify small molecule HDAC inhibitors (AID 1259364). Further: potency means the concentration at half of the fitted maximal effect.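 Further: wild-type HCT-116 cells with endogenous class I/II HDAC activity; nearly all actives have a fitted effect of over 45% in size.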 A digest of the protocol: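 Quantitative high-throughput format: overnight-seeded HCT-116 cells got compounds for 2 hr at 37C; HDAC-Glo I/II reagent added, 30 min RT, luminescence measured.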
Assay [4] can be described thus: qHTS assay to identify small molecule agonists of the sonic hedgehog signaling (Shh) pathway - cell viability counter screen (AID 1259366). Further: nearly all actives have a fitted effect of over 50% in size. Further: potency means the concentration at half of the fitted maximal effect. A digest of the protocol:
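Cytotoxicity counter screen run in the same wells as the Shh reporter assay. NIH/3T3 cells carrying a Gli1 response element–driven luciferase were treated with DMSO-dissolved compounds for 24hr, and live-cell protease activity was measured with CellTiter-Fluor.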

Assay [5] can be described thus: qHTS assay to identify small molecule antagonists of the sonic hedgehog signaling (Shh) pathway - cell viability counter screen (AID 1259367). Further: nearly all actives have a fitted effect of over 55% in size. Further: potency means the concentration at half of the fitted maximal effect. A digest of the protocol:
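Cytotoxicity was assessed in parallel with Shh reporter activity by measuring live-cell protease fluorescence (CellTiter-Fluor) in NIH/3T3 cells stably carrying Gli1-Luc, treated with compound under conditioned medium stimulation for 23 hr plus 1 hr reagent incubation.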

Assay [6] is described as follows: qHTS assay to identify small molecule agonists of the sonic hedgehog signaling (Shh) pathway (AID 1259368; calls by dose curve;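 further: NIH/3T3-derived 3T3Gli1-Luc cells carrying a stable Gli1-driven firefly luciferase reporter; series mostly up to about 92 µM; nearly all actives have a fitted effect of over 15% in size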). A digest of the protocol: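 Quantitative high-throughput format using a Gli1-driven firefly luciferase reporter line derived from NIH/3T3 cells. After a 24 hr compound treatment at 37 C and 5% CO2, luminescence reported Gli1 response element activity.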
Assay [7] in a line: qHTS assay to identify small molecule antagonists of the sonic hedgehog signaling (Shh) pathway (AID 1259369; calls by dose curve; further: nearly all actives have a fitted effect of over 45% in size; further: potency means the concentration at half of the fitted maximal effect). A digest of the protocol: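 Stable Gli1-Luc reporter NIH/3T3 clone; quantitative HTS in stimulated mode with conditioned medium. Luminescence measured after 24hr compound treatment at 37 C.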
The nature of assay [8]: qHTS assay to identify small molecule HDAC inhibitors - cell viability counter screen (AID 1259365). Further: series mostly up to about 92 µM; nearly all actives have a fitted effect of over 50% in size. A digest of the protocol:
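Luminescence from CellTiter-Glo, developed 30min at room temperature, reports viability of wild-type HCT-116 cells treated 2hr with compounds at 37 C and 5% CO2 after overnight plating.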

The target of assay [9] is Estrogen receptor beta (Homo sapiens) (UniProt Q92731). Nature of the assay: qHTS assay to identify small molecule agonists of the estrogen receptor beta (ER-beta) signaling pathway (AID 1259377; active means well fitted activation curve with a large enough effect in the signal ratio in the repeat runs, not every such curve was filed as active; the % refers to the signal ratio). A digest of the protocol:
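HEK293T ER-beta-UAS-bla; 2% charcoal-stripped FBS; cells pre-incubated 6 hr, compound 16 hr, 37C/5% CO2; LiveBLAzer B/G FRET substrate 2 h RT; fluorescence intensity read.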

A short description of assay [10]: qHTS assay to identify small molecule phospholipidosis (PLD) inducers (AID 1259344; active means well fitted curve in the direction sought with a large enough effect; an effect the other way counts as inactive or inconclusive). Put shortly:
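Cells (HepG2, 900 per well) attach for 4 h, receive LipidTOX Red and compound together, incubate 24 h at 37 C, are fixed 30 min with paraformaldehyde/Hoechst, then imaged at one site per well.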

Sequence of Estrogen receptor beta (Homo sapiens) (Q92731 whole entry, looked up): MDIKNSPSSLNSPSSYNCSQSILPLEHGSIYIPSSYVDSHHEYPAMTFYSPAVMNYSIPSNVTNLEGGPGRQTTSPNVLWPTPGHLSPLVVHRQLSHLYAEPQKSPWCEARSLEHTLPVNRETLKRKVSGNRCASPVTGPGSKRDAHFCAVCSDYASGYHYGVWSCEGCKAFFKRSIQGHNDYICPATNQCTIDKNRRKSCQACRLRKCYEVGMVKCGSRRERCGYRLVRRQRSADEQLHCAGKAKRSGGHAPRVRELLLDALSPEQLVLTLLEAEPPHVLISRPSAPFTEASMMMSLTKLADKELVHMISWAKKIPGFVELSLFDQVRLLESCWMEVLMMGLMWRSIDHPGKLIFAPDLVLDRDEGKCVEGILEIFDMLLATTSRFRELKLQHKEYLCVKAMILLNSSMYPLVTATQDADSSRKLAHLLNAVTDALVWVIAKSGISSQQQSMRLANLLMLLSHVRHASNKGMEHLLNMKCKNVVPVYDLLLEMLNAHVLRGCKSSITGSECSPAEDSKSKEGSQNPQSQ
Sequence of Androgen receptor (Homo sapiens) (P10275 whole entry, looked up): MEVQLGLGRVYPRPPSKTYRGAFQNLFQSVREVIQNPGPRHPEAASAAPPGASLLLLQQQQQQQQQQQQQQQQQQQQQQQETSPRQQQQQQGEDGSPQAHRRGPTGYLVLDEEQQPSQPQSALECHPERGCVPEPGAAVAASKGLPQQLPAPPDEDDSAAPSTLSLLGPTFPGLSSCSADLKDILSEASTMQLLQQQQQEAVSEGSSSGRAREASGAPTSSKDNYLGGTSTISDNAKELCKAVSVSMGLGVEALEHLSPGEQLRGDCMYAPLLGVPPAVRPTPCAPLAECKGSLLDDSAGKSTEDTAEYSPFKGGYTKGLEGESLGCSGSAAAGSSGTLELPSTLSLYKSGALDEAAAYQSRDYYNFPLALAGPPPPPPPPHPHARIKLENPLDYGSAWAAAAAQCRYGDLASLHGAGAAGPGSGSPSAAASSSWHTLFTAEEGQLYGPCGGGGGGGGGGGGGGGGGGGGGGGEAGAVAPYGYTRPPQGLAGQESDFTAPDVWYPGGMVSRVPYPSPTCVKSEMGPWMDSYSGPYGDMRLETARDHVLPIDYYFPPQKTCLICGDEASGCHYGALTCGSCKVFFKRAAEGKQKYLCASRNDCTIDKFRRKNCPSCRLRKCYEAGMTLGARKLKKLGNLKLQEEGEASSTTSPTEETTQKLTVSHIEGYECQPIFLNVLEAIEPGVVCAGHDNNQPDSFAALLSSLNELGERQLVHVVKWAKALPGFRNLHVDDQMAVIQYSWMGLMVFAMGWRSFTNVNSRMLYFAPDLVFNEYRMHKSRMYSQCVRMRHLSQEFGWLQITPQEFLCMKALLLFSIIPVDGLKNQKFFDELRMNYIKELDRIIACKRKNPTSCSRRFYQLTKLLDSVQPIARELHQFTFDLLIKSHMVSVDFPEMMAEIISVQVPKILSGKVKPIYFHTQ
Sequence of Estrogen receptor (Homo sapiens) (P03372 whole entry, looked up): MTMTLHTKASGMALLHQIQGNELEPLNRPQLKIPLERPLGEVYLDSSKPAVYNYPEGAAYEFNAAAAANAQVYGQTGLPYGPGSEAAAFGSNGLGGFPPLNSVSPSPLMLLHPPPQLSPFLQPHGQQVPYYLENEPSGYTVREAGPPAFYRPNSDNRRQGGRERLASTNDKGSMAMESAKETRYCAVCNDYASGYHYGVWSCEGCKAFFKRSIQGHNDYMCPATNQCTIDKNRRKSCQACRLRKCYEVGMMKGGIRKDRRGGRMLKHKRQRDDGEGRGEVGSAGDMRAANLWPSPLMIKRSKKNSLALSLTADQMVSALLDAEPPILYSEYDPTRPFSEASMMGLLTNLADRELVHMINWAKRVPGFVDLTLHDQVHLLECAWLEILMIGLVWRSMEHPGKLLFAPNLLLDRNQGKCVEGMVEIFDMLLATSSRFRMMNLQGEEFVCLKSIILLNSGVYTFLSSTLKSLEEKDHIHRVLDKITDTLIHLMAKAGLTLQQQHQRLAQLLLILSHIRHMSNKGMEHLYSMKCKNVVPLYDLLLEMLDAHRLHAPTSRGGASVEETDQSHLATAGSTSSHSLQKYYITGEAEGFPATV

For the compound `C=CC(=O)OCC(COC(=O)C=C)(COC(=O)C=C)COC(=O)C=C`, the Potency was 4.33 µM (active) in assay [1]; 15.4 µM (active) in assay [2]; 5.45 µM (active) in assay [4]; 7.7 µM (active) in [5]; 6.86 µM (active) in assay [7]. Besides, the Potency result in [3] and in assay [6] was “inactive” each time.
In the case of `Cc1ccc(C(=O)Cl)cc1`, the Potency result in assay [1], in assay [2], in assay [3], in [8], in assay [4] and in assay [5] was “inactive” in each case. Moreover, the Potency result in [6], in [7] and in assay [9] was “inactive” each time.
As to `CC(C)C(=O)Cl`, the Potency result in assay [1], in [3], in assay [8], in assay [4], in assay [5] and in assay [6] was “inactive” each time. In assay [7], the Potency entry was “inactive”.
Consider `c1ccc2cc3c(cc2c1)-c1cccc2cccc-3c12`, for which the Potency in [1] was 3.02 µM (active). For the same compound, the Potency entry in [3], in assay [8], in assay [5], in [6] and in [7] was “inactive” in each case.
For `[CH3][Hg][Cl]`, the Potency in [1] was 19.3 µM (active); in assay [3], 27.2 µM (active); in assay [4] it was 4.84 µM (active); in [5], 68.4 µM (active); in assay [7], 34.3 µM (active). The Potency entry in assay [2] and in assay [6] was “inactive” in each case.
Consider `ClC1=C(Cl)[C@]2(Cl)[C@@H]3[C@@H](Cl)[C@H](Cl)C[C@@H]3[C@@]1(Cl)C2(Cl)Cl`, for which the Potency result in [1], in [2], in assay [3], in assay [4], in assay [5] and in [6] was “inactive” throughout. Further, the Potency entry in [7] and in assay [9] was “inactive” in each case.
Take `O=C1c2ccccc2C(=O)C1C(=O)C(c1ccccc1)c1ccc(Cl)cc1` (stereo unspecified): the Potency in [1] is 21.7 µM (active); in assay [2], 27.3 µM (active); in [7], 54.5 µM (active). For the same compound, the Potency entry in assay [3], in assay [4], in assay [5] and in assay [6] was “inactive” each time.
On to `C[C@]12CC[C@H](O)C[C@H]1CC[C@@H]1[C@@H]2C[C@@H](O)[C@]2(C)[C@@H](C3=CC(=O)OC3)CC[C@]12O`, for which the Potency result in [1], in assay [3], in assay [8], in [4], in [5] and in assay [6] was “inactive” throughout. In addition, the Potency result in assay [7] was “inactive”.
In the case of `CC(C)(c1ccc(O)c(-c2ccccc2)c1)c1ccc(O)c(-c2ccccc2)c1`, the Potency in [1] was 30.6 µM (active); in assay [2], 48.6 µM (active); in assay [4], 15.4 µM (active); in [7] it was 12.2 µM (active). The Potency entry in [3] and in assay [6] was “inactive” in each case.
Take `N#Cc1ccccc1N`: the Potency result in [1], in assay [2], in [3], in assay [8], in assay [4] and in [5] was “inactive” throughout. Further, the Potency result in assay [6], in [7] and in [9] was “inactive” each time.
Regarding `CC[C@H]1C[C@@H]2C[C@H]3c4[nH]c5ccc(OC)cc5c4CCN(C2)[C@@H]13`, the Potency in [1] is 60.1 µM (active); in [4] it was 53.5 µM (active); in assay [5] it was 60.1 µM (active); in [7], 12 µM (active). The Potency result in [10], in assay [3], in [8] and in assay [6] was “inactive” each time.
For `ClC1=C(Cl)[C@]2(Cl)[C@@H]3[C@@H](Cl)[C@@H](Cl)C[C@@H]3[C@@]1(Cl)C2(Cl)Cl`, the Potency entry in assay [1], in assay [2], in assay [3], in assay [4], in [5] and in assay [6] was “inactive” each time. Also, the Potency result in [7] and in assay [9] was “inactive” each time.
As for `N#Cc1c(-c2ccc(Cl)cc2)[nH]c(C(F)(F)F)c1Br`, the Potency in assay [1] is 0.433 µM (active); in assay [2], 0.611 µM (active); in assay [5] it was 27.3 µM (active); in assay [7], 0.77 µM (active). The Potency result in assay [3], in [8] and in assay [6] was “inactive” throughout.
Turning to `COc1ccc(/C(=C/C(=O)N2CCOCC2)c2ccc(Cl)cc2)cc1OC`, the Potency in [1] was 1.54 µM (active). Moreover, the Potency result in assay [3], in [8], in assay [4], in [6] and in [9] was “inactive” throughout.
As to `CC(C)N1C(=O)N(c2ccccc2)CSC1=NC(C)(C)C`, the Potency in assay [1] is 54.5 µM (active). Besides, the Potency result in [3], in assay [4], in assay [5] and in [6] was “inactive” throughout.
For `Fc1ccc(Oc2ccnc3cc(Cl)cc(Cl)c23)cc1`, the Potency result in [2], in [3], in assay [8], in [4], in assay [5] and in assay [6] was “inactive” throughout.
For the compound `COc1cccc(C(=O)CCN[C@@H](C)[C@H](O)c2ccccc2)c1`, the figures for the Potency in assay [1] and in [7] were 29.8 µM (active) and 23.7 µM (active), respectively. For the same compound, the Potency entry in [3], in [6] and in [9] was “inactive” each time.
In the case of `CC(C)CC(C)N` (stereo unspecified), the Potency entry in assay [2], in assay [3], in [8], in assay [4], in assay [5] and in assay [6] was “inactive” throughout. The Potency result in [7] was “inactive”.
With `CS(=O)(=O)c1ccc(C(=O)C2C(=O)CCCC2=O)c([N+](=O)[O-])c1`, the Potency entry in assay [2], in [10], in assay [3], in [8], in assay [4] and in assay [6] was “inactive” each time.
